Reference: the antibiotic and cytotoxicity screens of Wong et al. (2023)
The whole screen tested about 39,000 compounds, of which about 3,300 (8.5%) were called active. The sample holds actives, similar compounds and a random draw of the others, so the mix is not that of the screen.

These molecules were tested on HepG2 (assay: cytotoxicity call (relative viability < 0.9)). Details: 10 µM.

Row | SMILES | cytotoxicity call
1 | C[C@@H]1CCCCO[C@@H](CN(C)Cc2ccc(C(=O)O)cc2)[C@H](C)CN([C@H](C)CO)C(=O)c2cc(NC(=O)Nc3ccccc3)ccc2O1 | inactive
2 | Cc1noc(C)c1NC(=O)N(C)C[C@@H]1Oc2cc(Br)ccc2S(=O)(=O)N([C@H](C)CO)C[C@@H]1C | inactive
3 | COc1ccc(S(=O)(=O)Nc2ccc3c(c2)C(=O)N([C@@H](C)CO)C[C@H](C)[C@@H](CN(C)Cc2ccccc2)OCCCC[C@@H](C)O3)cc1 | inactive
4 | C[C@H](CO)N1C[C@H](C)[C@H](CN(C)C(=O)Nc2ccc(C(F)(F)F)cc2)Oc2ccc(NC(=O)C3CCCCC3)cc2C1=O | inactive
5 | Cc1noc(C)c1NC(=O)N(C)C[C@@H]1Oc2c(NC(=O)C3CCOCC3)cccc2C(=O)N([C@H](C)CO)C[C@@H]1C | inactive
6 | C[C@H]1CN([C@@H](C)CO)S(=O)(=O)c2ccc(C3=CCCC3)cc2O[C@@H]1CN(C)C(=O)Cc1ccncc1 | inactive
7 | COc1ccc2c3c([nH]c2c1)[C@@H](CO)N(CC1CCOCC1)C[C@]13CCN(CC1)C(=O)C1CCOCC1 | inactive
8 | Cc1ccc(S(=O)(=O)N(C)C[C@@H]2Oc3ccc(NC(=O)Nc4ccc(C(F)(F)F)cc4)cc3CC(=O)N([C@@H](C)CO)C[C@H]2C)cc1 | active
9 | COc1ccc(S(=O)(=O)N(C)C[C@H]2OCCCC[C@@H](C)Oc3ccc(NC(=O)Nc4cccc5ccccc45)cc3C(=O)N([C@H](C)CO)C[C@H]2C)cc1 | inactive
10 | CC1=C(C)C(=O)C(CCCCCCCCCC[P+](c2ccccc2)(c2ccccc2)c2ccccc2)=CC1=O | active
11 | COc1ccc(S(=O)(=O)N(C)C[C@@H]2Oc3ccc(NS(=O)(=O)c4ccc(F)cc4)cc3CC(=O)N([C@@H](C)CO)C[C@@H]2C)cc1 | inactive
12 | O=C1C[C@@](C(=O)NCc2ccccc2)(c2ccc([N+](=O)[O-])cc2)[C@@H](c2ccc(CO)cc2)N1CC12CC3CC(CC(C3)C1)C2 | inactive
13 | C[C@@H]1CN([C@H](C)CO)C(=O)c2cc(NC(=O)CCC(F)(F)F)ccc2O[C@H]1CN(C)Cc1ccc(Oc2ccccc2)cc1 | inactive
14 | C[C@H](CO)N1C[C@H](C)[C@H](CN(C)S(=O)(=O)c2ccc(F)cc2)OCCCC[C@H](C)Oc2ccc(NC(=O)C3CCCCC3)cc2C1=O | inactive
15 | C[C@@H]1CN([C@H](C)CO)C(=O)c2cccc(NC(=O)Nc3ccc4c(c3)OCO4)c2O[C@H]1CN(C)Cc1ccc(C(F)(F)F)cc1 | active
16 | CCOC(=O)N1CCN(C(=O)CN(C)S(=O)(=O)c2ccc3c(c2)c(=O)n(C)c(=O)n3C)CC1 | inactive
17 | Cc1cccn2c(=O)c3cc(S(=O)(=O)c4ccc(Br)cc4)c(=N)n(CCCN4CCOCC4)c3nc12 | inactive
18 | C[C@H]1OC(=O)CC[C@@H](O)/C=C/[C@@H](O)[C@@H]1O | inactive
19 | CC(C)NC(=O)[C@@H]1c2ccccc2C(=O)N(Cc2cc(F)cc(C(F)(F)F)c2)[C@H]1c1ccc(CO)cc1 | inactive
20 | Oc1c(Cl)cc(Cl)cc1Sc1cc(Cl)cc(Cl)c1O | active

Row | SMILES | cytotoxicity call
21 | C[C@H](CO)N1C[C@H](C)[C@H](CN(C)Cc2ccc(C(F)(F)F)cc2)Oc2c(NC(=O)NC3CCCCC3)cccc2C1=O | inactive
22 | C[C@@H]1CN([C@@H](C)CO)C(=O)c2cc(NS(=O)(=O)c3ccc(F)cc3)ccc2O[C@@H](C)CCCCO[C@@H]1CN(C)Cc1ccc(C(F)(F)F)cc1 | inactive
23 | COc1ccc(NC(=O)Nc2ccc3c(c2)C(=O)N([C@@H](C)CO)C[C@H](C)[C@H](CN(C)Cc2ccc(Cl)c(Cl)c2)OCCCC[C@@H](C)O3)cc1 | inactive
24 | COC(=O)[C@@H](Cc1ccccc1)N[C@H](/C=C/C1CC1)[C@@H](O)CCn1cc(-c2ccc(C(=O)NO)s2)nn1 | active
25 | CN(CC=Cc1ccccc1)Cc1cccc2ccccc12.Cl | inactive
26 | C[C@@H]1CN([C@@H](C)CO)C(=O)c2cc(NC(=O)Nc3ccccc3)ccc2O[C@@H](C)CCCCO[C@H]1CN(C)C(=O)Cc1ccccc1 | inactive
27 | C[C@H]1CN([C@@H](C)CO)S(=O)(=O)c2ccc(C#Cc3ccncc3)cc2O[C@@H]1CN(C)C(=O)C1CCOCC1 | active
28 | C[C@H](CO)N1C[C@H](C)[C@@H](CN(C)Cc2ccc(C(=O)O)cc2)Oc2c(NC(=O)C3CC3)cccc2C1=O | inactive
29 | COc1ccc(S(=O)(=O)N(C)C[C@H]2Oc3ccc(NC(=O)c4ccncc4)cc3CC(=O)N([C@H](C)CO)C[C@H]2C)cc1 | inactive
30 | C[C@@H]1[C@@H]([Si](C)(C)F)[C@H](CCO)O[C@@]12C(=O)N(Cc1cccc(N3C(=O)c4cccc5cccc3c45)c1)c1ccccc12 | inactive
31 | C[C@@H]1CN([C@@H](C)CO)C(=O)Cc2cc(NC(=O)NC3CCCCC3)ccc2O[C@H]1CN(C)Cc1ccc(-c2ccccc2)cc1 | inactive
32 | CNC[C@@H]1OCCCC[C@@H](C)Oc2ccc(NC(=O)c3ccncc3)cc2C(=O)N([C@@H](C)CO)C[C@H]1C | inactive
33 | O=C(C[C@@H]1CC[C@@H]2[C@H](COC[C@@H](O)CN2S(=O)(=O)c2ccccc2)O1)NCCN1CCCCC1 | inactive
34 | C[C@@H]1CCCCO[C@@H](CN(C)Cc2ccc(Cl)c(Cl)c2)[C@@H](C)CN([C@@H](C)CO)C(=O)c2cc(NS(=O)(=O)c3ccc(Cl)cc3)ccc2O1 | active
35 | C[C@H]1CN([C@@H](C)CO)C(=O)c2cccc(NC(=O)Nc3ccc(C(F)(F)F)cc3)c2O[C@@H]1CN(C)Cc1ccc(C(=O)Nc2ccccc2N)cc1 | inactive
36 | C[C@H](NC(=O)[C@H]1N[C@H]2c3ccc(-c4ccc(C(=O)N(C)C)cc4)c(=O)n3C[C@H]2[C@@H]1CO)c1ccccc1 | inactive
37 | Cc1noc(C)c1NC(=O)N(C)C[C@H]1OCCCC[C@H](C)Oc2ccc(NC(=O)c3ccccc3)cc2C(=O)N([C@@H](C)CO)C[C@@H]1C | inactive
38 | O=C(Nc1cc(C(F)(F)F)cc(C(F)(F)F)c1)Nc1c(Br)cc(Br)cc1-c1nn[nH]n1 | inactive
39 | C[C@H](CO)N1C[C@H](C)[C@@H](CN(C)Cc2ccc3c(c2)OCO3)OCCCC[C@H](C)Oc2ccc(NC(=O)CCC(F)(F)F)cc2C1=O | inactive
40 | O=C(C[C@@H]1CC[C@H]2[C@@H](COC[C@@H](O)CN2C(=O)c2cnccn2)O1)NCc1ccc(Oc2ccccc2)cc1 | inactive

Row | SMILES | cytotoxicity call
41 | C[C@@H]1CN([C@H](C)CO)C(=O)Cc2cc(NC(=O)Nc3ccc(C(F)(F)F)cc3)ccc2O[C@H]1CN(C)Cc1ccc(-c2ccccc2)cc1 | active
42 | CC1(C)C[C@@](CCN)(Cc2ccccc2)CCO1 | inactive
43 | C[C@@H]1CN([C@@H](C)CO)C(=O)c2cc(NC(=O)Nc3ccc(C(F)(F)F)cc3)ccc2O[C@@H]1CN(C)S(C)(=O)=O | inactive
44 | C[C@H]1CCCCO[C@H](CN(C)Cc2ccc(C(=O)O)cc2)[C@@H](C)CN([C@@H](C)CO)C(=O)c2cc(NC(=O)Cc3ccccc3)ccc2O1 | inactive
45 | C[C@H](CO)N1C[C@H](C)[C@H](CN(C)C(=O)NC2CCCCC2)Oc2ccc(NC(=O)Nc3ccc(C(F)(F)F)cc3)cc2CC1=O | inactive
46 | C[C@@H]1CCCCO[C@@H](CN(C)Cc2ccccc2)[C@H](C)CN([C@@H](C)CO)C(=O)c2cc(NC(=O)NC3CCCCC3)ccc2O1 | inactive
47 | C[C@@H]1CCCCO[C@H](CN(C)Cc2ccc3c(c2)OCO3)[C@H](C)CN([C@H](C)CO)C(=O)c2cc(NC(=O)Nc3cccc4ccccc34)ccc2O1 | inactive
48 | OCC1CCNCC1 | inactive
49 | C[C@H]1O[C@@H](O[C@H]2[C@@H](O)[C@@H](O)[C@@H](O[C@H]3CC[C@]4(C)[C@H]5CC=C6[C@H]7CC(C)(C)[C@H]8C[C@]7(C(=O)O8)[C@@H](O)C[C@]6(C)[C@@]5(C)CC[C@H]4C3(C)C)O[C@@H]2CO)[C@@H](O)[C@@H](O[C@H]2OC[C@@H](O)[C@@H](O)[C@@H]2O)[C@@H]1O | inactive
50 | C[C@@H]1CCCCO[C@@H](CN(C)S(=O)(=O)c2ccc(F)cc2)[C@@H](C)CN([C@@H](C)CO)C(=O)c2cc(NC(=O)Nc3ccc(F)cc3)ccc2O1 | active
51 | CC(C)(C)OC(=O)C[C@H]1CC=CC[C@@H](CC(=O)N[C@@H](CO)Cc2ccccc2)C(=O)N[C@@H](C(C)(C)C)COC1=O | inactive
52 | O=C(CCCCC(=O)N/N=C/[C@H](O)[C@@H](O)[C@H](O)[C@H](O)CO[C@H]1O[C@H](CO)[C@H](O)[C@H](O)[C@H]1O)NO | inactive
53 | CCC(=O)N[C@@H]1CC[C@@H](CC(=O)OC)O[C@@H]1CO | inactive
54 | C[C@@H]1CN([C@H](C)CO)C(=O)c2cccc(NC(=O)c3nc4ccccc4s3)c2O[C@@H]1CN(C)CC1CCCCC1 | inactive
55 | C[C@H](CO)N1C[C@H](C)[C@H](CN(C)CC2CCCCC2)OCCCC[C@H](C)Oc2ccc(NC(=O)Nc3ccc(F)cc3)cc2C1=O | active
56 | C[C@H](CO)N1C[C@H](C)[C@H](CN(C)S(=O)(=O)c2cn(C)cn2)Oc2ncc(C#CCN(C)C)cc2C1=O | inactive
57 | CO[C@H]1CN(C)C(=O)c2cc(NS(C)(=O)=O)ccc2OC[C@@H](C)N(C(=O)CN(C)C)C[C@@H]1C | inactive
58 | C[C@@H]1CN([C@H](C)CO)C(=O)c2cc(NC(=O)CCN3CCOCC3)ccc2O[C@@H]1CN(C)Cc1ccc2c(c1)OCO2 | inactive
